Test results: publication PMC7862700, “An all-to-all approach to the identification of sequence-specific readers for epigenetic DNA modifications on cytosine”

The sequences below were run against T1, SPDEF (Homo sapiens, UniProt O95238 1-335) (assay: DAPPL (digital affinity profiling via proximity ligation, sequencing); 10 mM Tris-HCl pH 7.5, 50 mM NaCl, 1 mM DTT, 4% glycerol, room temperature, 30 min; GST-TFs on glutathione beads, 16-mer random dsDNA library, 0.1% formaldehyde crosslink after washing; high values mean tight binding). Settings: protein: recombinant; tags: N-terminal GST; dsDNA, one strand shown.
T1 sequence: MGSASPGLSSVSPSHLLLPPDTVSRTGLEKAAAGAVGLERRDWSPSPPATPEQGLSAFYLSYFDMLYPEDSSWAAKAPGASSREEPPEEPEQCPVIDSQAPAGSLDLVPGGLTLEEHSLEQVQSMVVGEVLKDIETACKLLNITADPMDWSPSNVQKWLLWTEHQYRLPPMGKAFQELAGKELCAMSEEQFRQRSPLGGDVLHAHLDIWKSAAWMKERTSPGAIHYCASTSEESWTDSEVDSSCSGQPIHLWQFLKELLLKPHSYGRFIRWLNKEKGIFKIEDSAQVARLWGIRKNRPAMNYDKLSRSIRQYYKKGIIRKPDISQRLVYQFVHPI
In short: (§1)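 Pools of DNA-barcoded human transcription factors, expressed in yeast as GST fusions on glutathione beads and combined with a tag-only sample, were incubated with 200 nmole of a 16-mer random double-stranded DNA library. Incubation took 30 min at room temperature in Tris/NaCl/DTT/glycerol buffer and was followed by washing, 0.1% formaldehyde crosslinking, proximity ligation (BsaI/T4 ligase, 1 h, 37 °C), PCR amplification and sequencing on an Illumina NextSeq500. Binding signal is the ratio of a hexamer's read frequency for a factor to its frequency for the tag-only sample.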

| Sequence | binding signal |
| --- | --- |
| TTCCCT | 1.47 fold enrichment (6-mer frequency, TF over GST control) |
| ACAACC | 1.28 fold enrichment (6-mer frequency, TF over GST control) |
| CCCTCT | 1.17 fold enrichment (6-mer frequency, TF over GST control) |
| GTTGCA | 1.17 fold enrichment (6-mer frequency, TF over GST control) |
| CCGAAA | 1.17 fold enrichment (6-mer frequency, TF over GST control) |
| ATGGCT | 1.23 fold enrichment (6-mer frequency, TF over GST control) |
| GTGGCT | 1.03 fold enrichment (6-mer frequency, TF over GST control) |
| GTTTTA | 1.04 fold enrichment (6-mer frequency, TF over GST control) |
| TTGGCC | 1.06 fold enrichment (6-mer frequency, TF over GST control) |
| GTAGCA | 1.08 fold enrichment (6-mer frequency, TF over GST control) |
| CTGGTC | 1.24 fold enrichment (6-mer frequency, TF over GST control) |
| TTTGGC | 1.12 fold enrichment (6-mer frequency, TF over GST control) |
| CCTTGT | 1.37 fold enrichment (6-mer frequency, TF over GST control) |
| TCTGGT | 1.28 fold enrichment (6-mer frequency, TF over GST control) |
| CTTGTT | 1.05 fold enrichment (6-mer frequency, TF over GST control) |
| GCTTAT | 1.43 fold enrichment (6-mer frequency, TF over GST control) |
| CCGCCC | 1.27 fold enrichment (6-mer frequency, TF over GST control) |
| CACGCC | 1.05 fold enrichment (6-mer frequency, TF over GST control) |
| CCACGA | 1.03 fold enrichment (6-mer frequency, TF over GST control) |
| TGGCAA | 1 fold enrichment (6-mer frequency, TF over GST control) |

| Sequence | binding signal |
| --- | --- |
| TCCCCA | 1.3 fold enrichment (6-mer frequency, TF over GST control) |
| TAGAAG | 1.06 fold enrichment (6-mer frequency, TF over GST control) |
| CAATCA | 1.07 fold enrichment (6-mer frequency, TF over GST control) |
| AATGAA | 1.04 fold enrichment (6-mer frequency, TF over GST control) |
| TCACCC | 1.23 fold enrichment (6-mer frequency, TF over GST control) |
| CGTTAT | 1.08 fold enrichment (6-mer frequency, TF over GST control) |
| ACACAA | 1.17 fold enrichment (6-mer frequency, TF over GST control) |
| CTCACC | 1.12 fold enrichment (6-mer frequency, TF over GST control) |
| GTAATT | 1.19 fold enrichment (6-mer frequency, TF over GST control) |
| CCAATG | 1.02 fold enrichment (6-mer frequency, TF over GST control) |
| CCCCGC | 1.06 fold enrichment (6-mer frequency, TF over GST control) |
| ACGACA | 1.26 fold enrichment (6-mer frequency, TF over GST control) |
| CGCTGC | 1.15 fold enrichment (6-mer frequency, TF over GST control) |
| CGTTCC | 1.5 fold enrichment (6-mer frequency, TF over GST control) |
| ATTCCA | 1.11 fold enrichment (6-mer frequency, TF over GST control) |
| TTGTAC | 1.54 fold enrichment (6-mer frequency, TF over GST control) |
| CACATT | 1.18 fold enrichment (6-mer frequency, TF over GST control) |
| GCTACA | 1.25 fold enrichment (6-mer frequency, TF over GST control) |
| GGTTCC | 1.84 fold enrichment (6-mer frequency, TF over GST control) |
| CAGGAT | 2.03 fold enrichment (6-mer frequency, TF over GST control) |

Each sequence was assayed against T2, ETV7 (Homo sapiens, UniProt Q9Y603 1-341) in the same assay as above. Settings: protein: recombinant; tags: N-terminal GST; dsDNA, one strand shown.
T2 sequence: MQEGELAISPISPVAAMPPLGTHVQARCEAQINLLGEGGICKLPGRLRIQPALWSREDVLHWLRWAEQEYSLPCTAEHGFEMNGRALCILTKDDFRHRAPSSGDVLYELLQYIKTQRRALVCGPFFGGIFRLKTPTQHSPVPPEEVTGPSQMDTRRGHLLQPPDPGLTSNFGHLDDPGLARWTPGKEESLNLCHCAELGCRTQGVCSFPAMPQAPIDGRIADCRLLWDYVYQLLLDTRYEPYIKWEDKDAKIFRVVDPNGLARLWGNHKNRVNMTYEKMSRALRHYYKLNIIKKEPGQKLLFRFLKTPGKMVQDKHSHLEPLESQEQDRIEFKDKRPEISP
In short: as §1

| Sequence | binding signal |
| --- | --- |
| TTCCCT | 1.55 fold enrichment (6-mer frequency, TF over GST control) |
| ACAACC | 1.18 fold enrichment (6-mer frequency, TF over GST control) |
| CCCTCT | 1.27 fold enrichment (6-mer frequency, TF over GST control) |
| GTTGCA | 1.15 fold enrichment (6-mer frequency, TF over GST control) |
| CCGAAA | 1.24 fold enrichment (6-mer frequency, TF over GST control) |
| ATGGCT | 1.34 fold enrichment (6-mer frequency, TF over GST control) |
| GTGGCT | 1.1 fold enrichment (6-mer frequency, TF over GST control) |
| GTTTTA | 1.23 fold enrichment (6-mer frequency, TF over GST control) |
| TTGGCC | 1.12 fold enrichment (6-mer frequency, TF over GST control) |
| GTAGCA | 1.06 fold enrichment (6-mer frequency, TF over GST control) |
| CTGGTC | 1.15 fold enrichment (6-mer frequency, TF over GST control) |
| TTTGGC | 1.24 fold enrichment (6-mer frequency, TF over GST control) |
| CCTTGT | 1.19 fold enrichment (6-mer frequency, TF over GST control) |
| TCTGGT | 1.35 fold enrichment (6-mer frequency, TF over GST control) |
| CTTGTT | 1.27 fold enrichment (6-mer frequency, TF over GST control) |
| GCTTAT | 1.43 fold enrichment (6-mer frequency, TF over GST control) |
| CCGCCC | 1.19 fold enrichment (6-mer frequency, TF over GST control) |
| CACGCC | 1.12 fold enrichment (6-mer frequency, TF over GST control) |
| CCACGA | 1.17 fold enrichment (6-mer frequency, TF over GST control) |
| TGGCAA | 1.16 fold enrichment (6-mer frequency, TF over GST control) |

| Sequence | binding signal |
| --- | --- |
| TCCCCA | 1.12 fold enrichment (6-mer frequency, TF over GST control) |
| TAGAAG | 1.24 fold enrichment (6-mer frequency, TF over GST control) |
| CAATCA | 1.04 fold enrichment (6-mer frequency, TF over GST control) |
| AATGAA | 1.18 fold enrichment (6-mer frequency, TF over GST control) |
| TCACCC | 1.04 fold enrichment (6-mer frequency, TF over GST control) |
| CGTTAT | 1.21 fold enrichment (6-mer frequency, TF over GST control) |
| ACACAA | 1.08 fold enrichment (6-mer frequency, TF over GST control) |
| CTCACC | 1.06 fold enrichment (6-mer frequency, TF over GST control) |
| GTAATT | 1.3 fold enrichment (6-mer frequency, TF over GST control) |
| CCAATG | 1.1 fold enrichment (6-mer frequency, TF over GST control) |
| CCCCGC | 1.19 fold enrichment (6-mer frequency, TF over GST control) |
| ACGACA | 1.05 fold enrichment (6-mer frequency, TF over GST control) |
| CGCTGC | 1.03 fold enrichment (6-mer frequency, TF over GST control) |
| CGTTCC | 1.3 fold enrichment (6-mer frequency, TF over GST control) |
| ATTCCA | 1.1 fold enrichment (6-mer frequency, TF over GST control) |
| TTGTAC | 1.33 fold enrichment (6-mer frequency, TF over GST control) |
| CACATT | 1.18 fold enrichment (6-mer frequency, TF over GST control) |
| GCTACA | 1.18 fold enrichment (6-mer frequency, TF over GST control) |
| GGTTCC | 1.47 fold enrichment (6-mer frequency, TF over GST control) |
| CAGGAT | 1.09 fold enrichment (6-mer frequency, TF over GST control) |

Each sequence was assayed against T3, ELF5 (Homo sapiens, UniProt Q9UKW6-2 1-255) in the same assay as above. Settings: protein: recombinant; tags: N-terminal GST; dsDNA, one strand shown.
T3 sequence: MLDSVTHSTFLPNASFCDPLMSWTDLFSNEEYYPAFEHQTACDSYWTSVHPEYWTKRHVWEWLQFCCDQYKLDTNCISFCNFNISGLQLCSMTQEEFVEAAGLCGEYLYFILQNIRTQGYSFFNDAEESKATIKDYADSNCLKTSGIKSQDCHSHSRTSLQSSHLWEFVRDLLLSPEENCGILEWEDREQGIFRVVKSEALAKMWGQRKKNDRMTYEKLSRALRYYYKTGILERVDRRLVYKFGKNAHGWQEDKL
In short: as §1

| Sequence | binding signal |
| --- | --- |
| TTCCCT | 2.49 fold enrichment (6-mer frequency, TF over GST control) |
| ACAACC | 1.22 fold enrichment (6-mer frequency, TF over GST control) |
| CCCTCT | 1.29 fold enrichment (6-mer frequency, TF over GST control) |
| GTTGCA | 1.1 fold enrichment (6-mer frequency, TF over GST control) |
| CCGAAA | 1.18 fold enrichment (6-mer frequency, TF over GST control) |
| ATGGCT | 1.25 fold enrichment (6-mer frequency, TF over GST control) |
| GTGGCT | 1.03 fold enrichment (6-mer frequency, TF over GST control) |
| GTTTTA | 1.09 fold enrichment (6-mer frequency, TF over GST control) |
| TTGGCC | 1.02 fold enrichment (6-mer frequency, TF over GST control) |
| GTAGCA | 1.1 fold enrichment (6-mer frequency, TF over GST control) |
| CTGGTC | 1.17 fold enrichment (6-mer frequency, TF over GST control) |
| TTTGGC | 1.18 fold enrichment (6-mer frequency, TF over GST control) |
| CCTTGT | 1.52 fold enrichment (6-mer frequency, TF over GST control) |
| TCTGGT | 1.26 fold enrichment (6-mer frequency, TF over GST control) |
| CTTGTT | 1.27 fold enrichment (6-mer frequency, TF over GST control) |
| GCTTAT | 1.15 fold enrichment (6-mer frequency, TF over GST control) |
| CCGCCC | 1.38 fold enrichment (6-mer frequency, TF over GST control) |
| CACGCC | 1.1 fold enrichment (6-mer frequency, TF over GST control) |
| CCACGA | 1.01 fold enrichment (6-mer frequency, TF over GST control) |
| TGGCAA | 1.16 fold enrichment (6-mer frequency, TF over GST control) |
